Source: PubChem BioAssay AID1159580 (chemical genetic matrix, 2015)
About 2,000 (36%) of roughly 5,500 compounds were called active. About 18% were inconclusive and are not listed. Cut-off read from the data, not from the text of the source: active = normalized growth mostly below about 0.91 (no sharp cut-off); inconclusive = no clear call, values can overlap the other calls; inactive = mostly above about 0.92. This is one part of the list.

Test: chemical genetic growth profiling, strain panel (AID 1159580);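 note: tested at 20 µM; growth read once vehicle control cultures reached saturation at 30 °C; 1 = growth at the plate median or of vehicle wells; lower values mean less growth of the strain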
Details: S. cerevisiae deletion strains, growth OD

Measured: normalized growth

NC(=O)C1(N2CCCCC2)CCN(CCCC(=O)c2ccc(F)cc2)CC1
inactive: locus YHR030C, strain SLT2, stronger effect = lower value 1.04 | locus YHR079C, strain IRE1, stronger effect = lower value 1.02 | locus YJL095W, strain BCK1, stronger effect = lower value 0.99 | locus YJR066W, strain TOR1, stronger effect = lower value 0.968 | locus YLR113W, strain HOG1, stronger effect = lower value 0.981 | locus YNL183C, strain NPR1, stronger effect = lower value 0.959 | locus YOR231W, strain MKK1, stronger effect = lower value 1.01 | locus YPL256C, strain CLN2, stronger effect = lower value 0.988

COc1ccccc1N1CCN(CCN(C(=O)c2ccc(F)cc2)c2ccccn2)CC1
inactive: locus YAL013W, strain DEP1, stronger effect = lower value 0.995 | locus YAL040C, strain CLN3, stronger effect = lower value 1.01 | locus YCL061C, strain MRC1 (second series), stronger effect = lower value 1 | locus YDR150W, strain NUM1, stronger effect = lower value 0.999 | locus YDR363W, strain ESC2, stronger effect = lower value 1.02 | locus YER002W, strain NOP16, stronger effect = lower value 1.01 | locus YGR078C, strain PAC10, stronger effect = lower value 1.01 | locus YJR075W, strain HOC1, stronger effect = lower value 1.01 | locus YMR307W, strain GAS1, stronger effect = lower value 0.993 | locus YNL128W, strain TEP1, stronger effect = lower value 1 | locus YNL153C, strain GIM3, stronger effect = lower value 1.01 | locus YNL175C, strain NOP13, stronger effect = lower value 1.01 | locus YNL197C, strain WHI3, stronger effect = lower value 0.998 | locus YNL224C, strain SQS1, stronger effect = lower value 1 | locus YOR083W, strain WHI5 (second series), stronger effect = lower value 1.01 | locus YPL055C, strain LGE1, stronger effect = lower value 1.01 | locus YPL241C, strain CIN2, stronger effect = lower value 1
